Compounds without any hit were thinned out: in the full panel of roughly 83,000, 20% have a hit.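 Cell lines were cultured in 96-well plates, exposed to a single compound concentration, and assessed for percent growth 48 hours later.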 A number with no mark means an inactive call. The source made the active and inactive calls. The calls were made as follows: active = growth percent below 10; inactive = the rest.
Key:
Assay in all cases: NCI-60 one-dose screen, 48 h (100 = growth as untreated, 0 = no growth, -100 = all killed)
Conditions in all cases: 10 µM
HOP-92 NSCLC = system: HOP-92 NSCLC
MDA-MB-231 breast = system: MDA-MB-231 breast
RXF 393 renal = system: RXF 393 renal
CCRF-CEM leukemia = system: CCRF-CEM leukemia
OVCAR-4 ovarian = system: OVCAR-4 ovarian
HS 578T breast = system: HS 578T breast
NCI/ADR-RES ovarian = system: NCI/ADR-RES ovarian
T-47D breast = system: T-47D breast
BT-549 breast = system: BT-549 breast
MDA-MB-435 melanoma = system: MDA-MB-435 melanoma
SW-620 colon = system: SW-620 colon
MCF7 breast = system: MCF7 breast
HCC-2998 colon = system: HCC-2998 colon
LOX IMVI melanoma = system: LOX IMVI melanoma
COLO 205 colon = system: COLO 205 colon
HCT-116 colon = system: HCT-116 colon
KM12 colon = system: KM12 colon
SK-MEL-5 melanoma = system: SK-MEL-5 melanoma

| Compound | growth (HOP-92 NSCLC) | growth (MDA-MB-231 breast) | growth (RXF 393 renal) | growth (CCRF-CEM leukemia) | growth (OVCAR-4 ovarian) | growth (HS 578T breast) | growth (NCI/ADR-RES ovarian) | growth (T-47D breast) | growth (BT-549 breast) | growth (MDA-MB-435 melanoma) | growth (SW-620 colon) | growth (MCF7 breast) | growth (HCC-2998 colon) | growth (LOX IMVI melanoma) | growth (COLO 205 colon) [%] | growth (HCT-116 colon) | growth (KM12 colon) | growth (SK-MEL-5 melanoma) |
| --- | --- | --- | --- | --- | --- | --- | --- | --- | --- | --- | --- | --- | --- | --- | --- | --- | --- | --- |
| O=C(CN1CCN(c2ncnc3c2cnn3-c2ccccc2)CC1)Nc1ccc(Br)cc1 | 74.6% | 66.7% | 76% | 61.6% | 56.5% | 70.7% | 56.1% | 41.6% | 50% | 53.2% | 78.1% | 36.8% | 78.8% | – | – | – | – | – |
| COC(=O)CNC(=O)COc1c(OC)c(OC)cc2oc(-c3cccc(C(=O)Nc4ccc(Cl)cc4)c3)cc(=O)c12 | 39.1% | -1.24% (active) | 45.9% | – | 6.23% (active) | -3.95% (active) | 47.5% | 37.9% | 1.95% (active) | 28.5% | 51.4% | 22.5% | 74.2% | -33.2% (active) | – | – | – | – |
| Fc1ccc(-c2csc(Nc3cccc(Nc4nc(-c5ccc(F)cc5)cs4)c3)n2)cc1 | 39.2% | 64.6% | 75.5% | – | 55.7% | 69.3% | 63.7% | 7.43% (active) | 64% | 63.1% | 70.3% | 24.7% | 35.2% | – | 75.7 | 57.7% | – | – |
| COc1ccccc1-n1cc(C#N)c(N)c1C(=O)c1ccc(Cl)cc1Cl | 44.2% | 46.4% | -8.31% (active) | 7.78% (active) | 61% | -2.89% (active) | 16.4% | 28.5% | 31.4% | -38.3% (active) | 25% | 16.4% | 58.5% | – | – | – | – | – |
| COc1cc2oc(-c3cccc(C(=O)Nc4ccc(Cl)cc4)c3)cc(=O)c2c(OCCN)c1OC | -84% (active) | -86.7% (active) | -85% (active) | -52.6% (active) | -62.9% (active) | -68.1% (active) | -74.7% (active) | -73.8% (active) | -88.2% (active) | -76.9% (active) | -79.4% (active) | -71.5% (active) | -80.8% (active) | – | – | – | -83.2% (active) | – |
| CC1(C)CC[C@]2(C(=O)O)CC[C@]3(C)C(=CCC4[C@@]5(C)C[C@@H](O)[C@@H]6OC(c7cccc(F)c7)OC[C@@]6(C)C5CC[C@]43C)C2C1 (some centres undefined) | 41.9% | 60.7% | 67.2% | 32% | 54.6% | 66.4% | 43.7% | 38.9% | 39% | 58.1% | 31% | 21.5% | 37.5% | 27.6% | – | 9.3% (active) | – | 45.9% |
| COc1ccc(C2OC[C@@]3(C)C4CC[C@]5(C)C(CC=C6C7CC(C)(C)CC[C@]7(C(=O)O)CC[C@]65C)[C@@]4(C)C[C@@H](O)[C@@H]3O2)cc1 (some centres undefined) | 64.8% | 110% | 89% | 50.3% | 86.9% | 85.3% | 87.1% | 88.5% | 82.4% | 97% | 69.9% | 50.9% | 101% | – | 78.8 | – | – | 80.5% |
| COc1ccc(-n2c(SCC(=O)NNS(=O)(=O)c3ccccc3)nc3ccc(Cl)cc3c2=O)cc1 | 101% | 89.3% | 100% | 108% | 98.2% | 99.7% | 105% | 94.8% | 105% | 103% | 105% | 83.2% | 118% | 87.2% | 120 | 95.6% | – | 98.9% |
| COc1cc(Nc2nc(O)c(/C=C3\C=Nc4ccccc43)s2)cc(OC)c1OC | -72.3% (active) | -40.7% (active) | -69.2% (active) | 14.9% | -63.9% (active) | -20.2% (active) | 11.4% | 2.48% (active) | -41.4% (active) | -77.1% (active) | -52.1% (active) | -23.7% (active) | -48.2% (active) | – | – | -59.2% (active) | – | -34.7% (active) |
| Fc1ccc(/C=C/c2nc3ccccc3n3c(-c4ccc(Cl)cc4)nnc23)cc1 | 67.6% | 70% | 58.8% | 0.524% (active) | 69% | 80.5% | 70.4% | 60.9% | 79.3% | 78.4% | 44.3% | 12.9% | 102% | -89.2% (active) | 67.8 | – | 80.2% | – |
| CCOC(=O)c1ccc(NC(=O)CSC(CC(=O)c2sc(Nc3ccccn3)nc2C)c2ccccc2F)cc1 (centres undefined) | -14.5% (active) | 10.5% | -12.1% (active) | – | 41.1% | 8.86% (active) | 10.5% | 13.1% | -9.95% (active) | -10.7% (active) | 0.242% (active) | -17.3% (active) | -7.21% (active) | – | – | 1.05% (active) | – | – |
| CCOc1ccc(/C=N/NC(=O)Cn2nc(Cc3ccc(OC)cc3)c3onc(C)c3c2=O)cc1 | -25.7% (active) | 20.7% | -65.6% (active) | 17.9% | 10.1% | 1.74% (active) | 13.2% | 16.3% | 23.7% | 50.5% | 23% | 27.9% | -11.5% (active) | – | 50.4 | – | – | 89.2% |
| COc1cccc(O)c1/C=C1\SCc2cc3c(OC)cccc3[o+]c21 | 154% | 102% | – | – | – | 111% | 108% | – | 111% | 132% | 115% | 90% | 114% | – | 140 | 107% | 110% | – |
| O=C(CN1CCN(c2ncnc3c2cnn3-c2ccccc2)CC1)Nc1ccc(Cl)cc1 | 69.8% | 63.3% | 74.4% | – | 44.5% | 64.6% | 48% | 26.7% | 39.1% | 47% | 78.4% | 27.6% | 55.8% | – | 56.7 | 51.8% | – | – |
| COc1ccc(NCc2cn(-c3ccc(C(=O)O)cc3)nc2-c2ccc(F)cc2)cc1C(F)(F)F | 68.3% | 82.6% | 75.4% | – | 57.2% | 48.7% | 64.4% | 47.5% | 33.2% | 36.8% | 60.1% | 30.5% | 51.7% | 43.8% | – | – | – | – |
| COc1ccc(Cc2nn(CC(=O)N/N=C/c3ccc([N+](=O)[O-])cc3)c(=O)c3c(C)noc23)cc1 | 91.6% | 61.2% | 55.5% | – | 1.77% (active) | 48.8% | 73.9% | 73.5% | 87.4% | 71.7% | 60.9% | 55% | 105% | 26.4% | – | 27% | 79.7% | – |
| COc1cc2oc(-c3cccc(C(=O)Nc4ccc(Cl)cc4)c3)cc(=O)c2c(OCCNC(=O)[C@@H](N)CO)c1OC | -2.3% (active) | 3.78% (active) | 41.5% | -37.9% (active) | 86.7% | 53.8% | 102% | 31.3% | 58.9% | 15.7% | -37.7% (active) | -51.8% (active) | 20.5% | – | – | – | – | -81.9% (active) |
| O=C1S/C(=C\c2ccc([N+](=O)[O-])cc2)C(=O)N1CCN1CCCCC1 | 146% | 102% | 132% | – | 111% | 115% | 109% | 95.6% | 118% | 102% | 113% | 94.2% | 104% | – | 113 | 105% | 105% | – |
| COc1ccc(Cc2nn(CC(=O)N/N=C/c3ccc(Br)cc3)c(=O)c3c(C)noc23)cc1 | -15% (active) | 21.1% | -33.7% (active) | – | -44% (active) | 2% (active) | 41.1% | -1.9% (active) | 50% | 54.1% | 48.8% | 40.4% | 73.8% | – | 52.2 | – | 60.7% | 85.7% |
| O=[N+]([O-])c1cccc(-c2nnc3c(/C=C/c4ccccc4O)nc4ccccc4n23)c1 | 51.2% | 72.2% | 52.6% | – | 68.4% | 30.7% | 57.5% | 26.3% | 62.6% | 40.7% | 41.7% | 22.1% | 53.8% | – | – | – | – | – |
